{"source": "PubChem BioAssay AID504375", "about": "(National Center for Advancing Translational Sciences (NCATS), 2011)", "note": "In all, about 1,600 compounds went through this assay and about 25 (2%) were called active. Not shown: some 7% with an inconclusive outcome. The full list was thinned out, with actives kept by preference. A number with no mark means an inactive call. Calls come from the whole dose curve; as a rule, active = well fitted inhibition curve with a large enough effect; inconclusive = small, poorly fitted or top-dose-only effect, or effect the other way; inactive = no such curve, though single readings can be large or run the other way. % is set by controls: 0 for no effect and ±100 for the full control effect; potency is the fitted concentration of half-maximal effect.", "data": [{"biological_target": "Runt-related transcription factor 1 (Homo sapiens) + Core-binding factor subunit beta (Homo sapiens) (UniProt Q01196+Q13951)", "sequence (Q01196 whole entry, looked up)": "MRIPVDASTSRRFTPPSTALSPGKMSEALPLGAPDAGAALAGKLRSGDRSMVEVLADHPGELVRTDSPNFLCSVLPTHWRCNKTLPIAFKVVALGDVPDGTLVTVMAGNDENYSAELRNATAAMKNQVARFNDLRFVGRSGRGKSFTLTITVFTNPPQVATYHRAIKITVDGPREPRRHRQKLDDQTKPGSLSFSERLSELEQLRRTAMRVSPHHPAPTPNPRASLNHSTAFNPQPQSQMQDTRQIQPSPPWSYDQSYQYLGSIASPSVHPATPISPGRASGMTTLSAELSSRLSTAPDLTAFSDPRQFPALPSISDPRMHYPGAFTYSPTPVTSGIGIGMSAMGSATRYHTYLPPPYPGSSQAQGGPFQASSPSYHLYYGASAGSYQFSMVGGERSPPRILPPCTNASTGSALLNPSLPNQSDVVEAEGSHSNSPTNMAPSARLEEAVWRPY", "sequence (Q13951 whole entry, looked up)": "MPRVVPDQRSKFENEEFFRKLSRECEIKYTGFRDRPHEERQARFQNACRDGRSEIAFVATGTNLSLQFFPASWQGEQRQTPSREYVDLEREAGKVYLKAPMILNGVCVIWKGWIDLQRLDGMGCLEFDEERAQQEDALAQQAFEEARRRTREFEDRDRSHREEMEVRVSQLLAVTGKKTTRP", "assay": "qHTS Assay for Compounds Blocking the Interaction Between CBF-beta and RUNX1 for the Treatment of Acute Myeloid Leukemia: Hit Validation with Orthogonal Assay", "details": "CBFbeta-RUNX1 binding orthogonal assay, biochemical; series mostly up to 41 µM; activity change, negative = inhibition: at the top concentration", "source_text": "NIH Chemical Genomics Center [NCGC]\nNIH Molecular Libraries Probe Production centers Network [MLPCN]\nAssay Submitter (PI): Paul Liu\nCore Binding Factor (CBF) abnormalities are associated with 20-25% of all acute myeloid leukemias (AML), of which 5-10% are further sub classified as acute myelomonocytic leukemia with eosinophilia, also known as M4Eo in the FAB classification scheme. This subtype of leukemia is usually associated with chromosome 16 inversion (p13:q22). Chromosome 16 inversion results in formation of the fusion oncogene CBFB-MYH11, which encodes the fusion protein CBF-beta-SMMHC.\nIt has been hypothesized that the interference of CBF-beta and RUNX1 binding could have therapeutic implications for patients with CBF mediated leukemias. We developed a CBF-beta and RUNX1 binding assay in AlphaScreenTM format and optimized it for high throughput screening to search for inhibitors. The goal of this project is to screen MLPCN's compound collection (MLSMR) for identifying the inhibitors of the interaction between CBF-beta and RUNX1 proteins as research probes. If these probes work well in the animal models, the ultimate goal of this project is to development a new drug treatment for this disease.\nThis assay can not be used to assess how apparent inhibitors interfere with protein binding, and whether inhibitors specifically bind to either protein. Disruption of this protein-protein interaction, through any mechanism, is the intended target activity.\nThe present data set was run to confirm the activity of hits from the primary screen using an orthogonal assay technology for measuring protein-protein interaction disruption.\nA TR-FRET (time resolved fluorescence resonance energy transfer) assay was performed using the same assay buffer, protein concentrations and incubation times as described previously in the AlphaScreen assay, except that terbium (Tb+) labeled anti-his-antibody and XL665 linked streptavidin were used to capture the binding signal. The Tb+ labeled anti-his-antibody captures His(6)-CBF and XL665 linked streptavidin binds to biotin-RUNX1. The binding of RUNX1 to CBFbrings Tb+ and XL665 to proximity resulting in a TR-FRET signal. Briefly, in a white 384-well plate, 10 µl/well of mixture of biotin-RUNX1 and His(6)-CBFwere incubated with 10 µl/well buffer (positive control) or 10 µl/well compounds (negative control) for 20 min followed by an addition of 10 µl/well of Tb+ labeled anti-his(6)-antibody and XL665 linked streptavidin. After 90 min of incubation in the dark, the assay plate was measured in the Envision plate reader using TR-FRET detection mode. For the 1536-well plate format, 3 µl/well mixture of biotin-RUNX1 and His(6)-CBF (30 nM per protein) was incubated with 23 nl/well compound (dissolved in 100% DMSO) or the equivalent DMSO concentration (positive control) for 30 min followed by the addition of 1 µl/well of 0.44 ng Tb+ labeled anti-his(6)-antibody and 5 nM streptavodin-XL665. After 90 min of incubation, the assay plate was measured in the Envision plate reader.\nThe TR-FRET assay for detecting interaction between HIV-I Tat and […] was similarly performed with the recombinant full-length HIV-I Tat CLADE B and HIV-I Tat Biotin conjugated proteins supplied by Diatheva (Fano, Italy). Briefly, the His-CBF and Biotin-RUNX1 complex at a working concentration of 83.3 nM per protein were pre-incubated in assay buffer for 10 minutes on ice. Then HIV-I Tat or unlabeled CBF were added to reach final concentrations (Supplementary Figure 4b) and incubated for 5 minutes. Finally anti-His antibody and streptavidin-XL665 at a final concentration of 2.2 ng and 5 nM, respectively, were added to the plate, which was incubated for 1 hr prior to reading on the PerkinElmer Envision plate reader.\nKeywords: MLSMR, MLPCN, NIH Roadmap, qHTS, NCGC, Core binding factor, CBF, CBF-beta, Acute myeloid leukemia", "values": [{"smiles": "NC(Cc1cc(O)c(O)cc1O)C(=O)O", "note": "(stereo not given)", "Potency": "10000 nM (active)"}, {"smiles": "Cc1cc(OC(=O)N(C)C)nc2c1c(C)nn2C", "activity change, negative = inhibition": "-8.88%"}, {"smiles": "CC(C)[C@@]1(NC(=O)[C@H]2CC3c4cccc5[nH]cc(c45)C[C@H]3N(C)C2)O[C@@]2(O)C3CCCN3C(=O)[C@@H](Cc3ccccc3)N2C1=O", "note": "(stereo not given in full)", "activity change, negative = inhibition": "9.43%"}, {"smiles": "Cc1onc(-c2c(Cl)cccc2Cl)c1C(=O)Nc1ccc2c(C(F)(F)F)cc(=O)oc2c1", "activity change, negative = inhibition": "1.55%"}, {"smiles": "CN(N=O)c1cc(O)ccc1O", "activity change, negative = inhibition": "20.1% [at 82.4 µM]"}, {"smiles": "Cn1c(O)c(/C=N/N2CCOCC2)c(=O)[nH]c1=S", "activity change, negative = inhibition": "-13.8%"}, {"smiles": "O=c1[nH]c(=S)n(-c2ccccc2)c(O)c1C=NCc1ccccn1", "activity change, negative = inhibition": "1.8%"}, {"smiles": "O=C(O)CCCCC1SCC2NC(=O)NC21", "note": "(stereo not given)", "Potency": "20 nM (active)"}, {"smiles": "CCC(=Nc1cccc(C(F)(F)F)c1)c1c(O)n(C)c(=O)n(C)c1=O", "activity change, negative = inhibition": "5.85%"}, {"smiles": "CC1CN=C(Nc2ccc(F)c(Cl)c2)S1", "note": "(stereo not given)", "activity change, negative = inhibition": "6.88%"}, {"smiles": "O=C(O)CN1C(=O)CN=C(c2ccccn2)c2cc(Cl)ccc21", "activity change, negative = inhibition": "6.91%"}, {"smiles": "COC1C(OC(=O)c2ccc(C)[nH]2)C(O)C(Oc2ccc3c(O)c(NC(=O)c4ccc(O)c(CC=C(C)C)c4)c(=O)oc3c2Cl)OC1(C)C", "note": "(stereo not given)", "activity change, negative = inhibition": "4.43%"}, {"smiles": "CCC(=NCc1cccnc1)c1c(O)n(-c2ccccc2C)c(=O)[nH]c1=O", "activity change, negative = inhibition": "-2.88%"}, {"smiles": "CN(N=O)c1ccc(O)c(O)c1", "Potency": "2510 nM (active)"}, {"smiles": "CCCCc1ccc(C(=O)O)nc1", "activity change, negative = inhibition": "-1.88% [at 82.4 µM]"}]}]}
